# PubChem BioAssay (NCATS)
# Records with an inconclusive call do not appear. Where a call stands in place of a potency, no number is given. Calls of active or inactive are those of the source. Unless noted, the call rests on the fitted dose curve; in most records, active means well fitted curve in the direction sought with a large enough effect; inconclusive means small, poorly fitted or top-dose-only effect, or another doubt; inactive means no such curve, though single readings can be large; an effect the other way counts as inactive or inconclusive.
# Legend:
# [1] = Validation of Assay for Modulators of Lamin A Splicing (AID 1459; active means well fitted curve in the direction sought with a large enough effect in the signal ratio; the % refers to the signal ratio;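 further: cells exposed to compound for two days before reading; ratio rise marks activators and ratio drop marks inhibitors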)
# Procedure, shortened: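 Splicing correction is reported by an EGFP-containing lamin A minigene in stably transfected S3 HeLa cells, while DsRed2 controls for viability and nonspecific signal. Cells are exposed to compounds for 48 hrs before the GFP over RFP ratio is taken.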
# [2] = qHTS Assay for Lipid Storage Modulators (AID 1519; calls by dose curve); conditions: Drosophila S3 cells, BODIPY lipid droplet/cell ratio, laser cytometry, cells loaded with oleic acid
# Procedure, shortened: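 Cells seeded at 5,000 per well were treated with compounds over a concentration series and loaded with oleic acid (400 uM, as added). Lipid droplet fluorescence (488 nm excitation, 500-530 nm channel) was read by laser-scanning cytometry and normalized to 20 uM Triacsin C.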
# [3] = target: DNA repair nuclease/redox regulator APEX1 (Homo sapiens) (UniProt P27695); test: qHTS Validation Assay for Inhibitors of the Human Apurinic/apyrimidinic Endonuclease 1 (APE1) (AID 1705;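 further: TAMRA fluorescence gain over two minutes as APE1 cuts a quenched THF abasic duplex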)
# DNA repair nuclease/redox regulator APEX1 (Homo sapiens), sequence (P27695 whole entry, looked up): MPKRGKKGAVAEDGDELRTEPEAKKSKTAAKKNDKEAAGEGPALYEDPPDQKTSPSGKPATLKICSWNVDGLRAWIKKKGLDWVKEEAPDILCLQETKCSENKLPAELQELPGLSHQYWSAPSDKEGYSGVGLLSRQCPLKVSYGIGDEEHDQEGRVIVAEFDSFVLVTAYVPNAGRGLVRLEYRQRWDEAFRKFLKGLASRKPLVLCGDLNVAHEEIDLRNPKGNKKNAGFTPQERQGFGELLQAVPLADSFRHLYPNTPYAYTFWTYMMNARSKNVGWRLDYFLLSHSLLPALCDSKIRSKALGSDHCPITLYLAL
# Procedure, shortened: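 Endonuclease activity of human APE1 is followed as dequenching when the enzyme incises a tetrahydrofuran abasic site in a short duplex labelled 5'-TAMRA/3'-BHQ-2 (50 nM final), after 15 min enzyme–compound preincubation at room temperature.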
# [4] = Counterscreen for APE1 Inhibitors: Fluorescent Dye Displacement Validation Assay (AID 1707)
# Procedure, shortened: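 Thiazole Orange displacement from dsDNA: 250 nM ThO with 50 nM TAMRA-labelled abasic-site (tetrahydrofuran) duplex in 50 mM Tris-HCl pH7.5, 50mM NaCl, 2 mM MgCl2, 0.01% Tween-20. Loss of endpoint fluorescence (ex 480 nm, em 540 nm) flags DNA binders.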
# [5] = target: Endonuclease 4 (Escherichia coli (strain K12)) (UniProt P0A6C1); test: Counterscreen for APE1 Inhibitors: qHTS Validation Assay for Inhibitors of Endonuclease IV (AID 1708)
# Procedure, shortened: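 2 nM enzyme was preincubated with compounds for 15 min at room temperature in 50 mM Tris-HCl pH 7.5, 50 mM NaCl, 2 mM MgCl2, 1 mM DTT, 0.01% Tween-20. 50 nM THF-abasic TAMRA/BHQ-2 duplex substrate started the reaction.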
# [6] = qHTS for differential inhibitors of proliferation of Plasmodium falciparum line 7G8 (AID 1815);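 further: potency means the concentration at half of the fitted maximal effect; parasite growth measured after three days of incubation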
# [7] = qHTS for differential inhibitors of proliferation of Plasmodium falciparum line GB4 (AID 1816); conditions: Potency: Plasmodium falciparum GB4 proliferation inhibition;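 further: potency means the concentration at half of the fitted maximal effect; parasite growth measured after 72 h incubation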
# [8] = qHTS for differential inhibitors of proliferation of Plasmodium falciparum line D10 (AID 1877);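 further: potency means the concentration at half of the fitted maximal effect; parasites grown with compound for 72 h before DNA staining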
# [9] = qHTS for differential inhibitors of proliferation of Plasmodium falciparum line W2 (AID 1883); conditions: Potency: Plasmodium falciparum W2 proliferation inhibition;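 further: potency means the concentration at half of the fitted maximal effect; parasites grown with compound for 72 h before lysis and staining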
# [10] = qHTS for differential inhibitors of proliferation of Plasmodium falciparum line HB3 (AID 1886); conditions: Potency: Plasmodium falciparum HB3 proliferation inhibition;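 further: potency means the concentration at half of the fitted maximal effect; parasites grown with compound for 72 h before SYBR Green readout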
# [11] = target: ATP-dependent DNA helicase Q1 (Homo sapiens) (UniProt P46063); test: qHTS Validation Assay for Inhibitors of RecQ-Like Dna Helicase 1 (RECQ1) (AID 2353)
# ATP-dependent DNA helicase Q1 (Homo sapiens), sequence (P46063 whole entry, looked up): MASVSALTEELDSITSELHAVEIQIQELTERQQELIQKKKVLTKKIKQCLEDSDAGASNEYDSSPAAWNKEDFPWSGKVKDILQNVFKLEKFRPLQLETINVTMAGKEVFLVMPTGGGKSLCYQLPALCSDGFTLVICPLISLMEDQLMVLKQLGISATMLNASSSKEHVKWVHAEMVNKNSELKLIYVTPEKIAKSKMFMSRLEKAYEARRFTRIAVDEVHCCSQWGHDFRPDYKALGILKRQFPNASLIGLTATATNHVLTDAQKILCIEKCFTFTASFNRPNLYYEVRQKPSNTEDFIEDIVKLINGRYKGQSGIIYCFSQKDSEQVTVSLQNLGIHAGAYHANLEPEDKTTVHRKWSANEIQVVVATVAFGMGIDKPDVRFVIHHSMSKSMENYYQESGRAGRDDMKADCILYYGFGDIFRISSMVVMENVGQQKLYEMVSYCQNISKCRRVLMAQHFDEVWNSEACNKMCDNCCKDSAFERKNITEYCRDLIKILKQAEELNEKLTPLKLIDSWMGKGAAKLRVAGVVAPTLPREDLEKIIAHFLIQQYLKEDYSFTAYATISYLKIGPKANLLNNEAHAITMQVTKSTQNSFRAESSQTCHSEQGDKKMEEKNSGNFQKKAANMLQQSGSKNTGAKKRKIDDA
# Procedure, shortened: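 50 nM RECQ1T1 preincubated 15 min with compound in Tris pH 8.0 buffer with MgCl2, DTT, Tween-20 and 2.5 ug/ml poly(dI-dC); started with 200 nM TAMRA/BHQ-2 forked duplex and 2 mM ATP. Unwinding read as fluorescence (525/598 nm), two reads 2 h apart.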
# [12] = Validation screen for small molecules that induce DNA re-replication in MCF 10A normal breast cells (AID 463097); further: nearly all actives have a fitted effect of over 60% in size
# Procedure, shortened: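 DNA re-replication was detected as a rise in nuclei with elevated Hoechst fluorescence after a 48 hr compound exposure of MCF 10A cells at 37 C.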
# [13] = Quantitative high throughput screen for delayed death inhibitors of the malarial parasite plastid, 96 hour incubation (AID 488745); further: nearly all actives have a fitted effect of over 70% in size
# Procedure, shortened: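 P. falciparum carrying an integrated firefly luciferase reporter, grown in erythrocytes (2% hematocrit, 0.1% parasitemia final) in RPMI 1640/0.5% Albumax, was exposed to compound for 96 h (two generations) at 37 C, 5% CO2. Luminescence decrease indicated growth inhibition.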
# [14] = Quantitative high throughput screen for delayed death inhibitors of the malarial parasite plastid, 48 hour incubation (AID 488752); further: nearly all actives have a fitted effect of over 65% in size
# Procedure, shortened: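 Erythrocytes infected with P. falciparum carrying an integrated firefly luciferase reporter (2% hematocrit, 0.1% parasitemia final) were exposed to compounds in RPMI 1640/0.5% Albumax for 48 h at 37 C, 5% CO2. Growth inhibition was scored as reduced luminescence.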
# [15] = target: M-phase phosphoprotein 8 (Homo sapiens) (UniProt Q99549); test: qHTS Validation Assay for Inhibitors for MPP8 Chromodomain Interactions with Methylated Histone Tails (AID 488949);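 further: AlphaScreen signal from MPP8 chromodomain bound to biotinylated H3K9me3 peptide; top concentration of the series differs between compounds; nearly all actives have a fitted effect of over 55% in size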
# M-phase phosphoprotein 8 (Homo sapiens), sequence (Q99549 whole entry, looked up): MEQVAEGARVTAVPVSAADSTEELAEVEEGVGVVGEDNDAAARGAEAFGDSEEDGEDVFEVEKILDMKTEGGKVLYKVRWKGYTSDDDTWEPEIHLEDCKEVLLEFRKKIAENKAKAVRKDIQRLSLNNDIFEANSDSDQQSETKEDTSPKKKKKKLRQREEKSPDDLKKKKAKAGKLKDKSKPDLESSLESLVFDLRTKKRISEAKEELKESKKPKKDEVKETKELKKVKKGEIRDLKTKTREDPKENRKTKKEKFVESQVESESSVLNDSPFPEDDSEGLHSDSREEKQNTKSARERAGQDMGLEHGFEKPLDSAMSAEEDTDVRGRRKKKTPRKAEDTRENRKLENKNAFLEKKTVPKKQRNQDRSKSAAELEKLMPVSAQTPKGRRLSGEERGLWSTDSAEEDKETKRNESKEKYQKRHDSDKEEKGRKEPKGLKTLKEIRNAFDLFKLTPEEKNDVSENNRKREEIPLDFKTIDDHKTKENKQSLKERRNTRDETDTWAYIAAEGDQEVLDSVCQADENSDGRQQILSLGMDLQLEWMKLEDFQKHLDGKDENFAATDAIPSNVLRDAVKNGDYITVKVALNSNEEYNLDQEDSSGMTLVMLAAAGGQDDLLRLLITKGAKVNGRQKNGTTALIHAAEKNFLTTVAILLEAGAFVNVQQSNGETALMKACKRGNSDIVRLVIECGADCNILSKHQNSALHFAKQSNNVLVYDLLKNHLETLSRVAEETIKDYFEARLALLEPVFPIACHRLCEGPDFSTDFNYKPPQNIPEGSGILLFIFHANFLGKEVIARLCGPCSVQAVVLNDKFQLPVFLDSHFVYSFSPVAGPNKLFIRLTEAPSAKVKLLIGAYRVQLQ
# Procedure, shortened: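 Disruption of the preformed MPP8–trimethyl-H3K9 peptide complex (both 50 nM, 30 min, RT) is measured after 30 min compound exposure, using AlphaScreen proximity beads; aurintricarboxylic acid titration serves as plate control.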
# [16] = target: Transient receptor potential cation channel subfamily V member 1 (Homo sapiens) (UniProt Q8NER1); test: HTS Assay for Compounds that Act as Enhancers of the Vanilloid Receptor 1 (AID 488979)
# Transient receptor potential cation channel subfamily V member 1 (Homo sapiens), sequence (Q8NER1 whole entry, looked up): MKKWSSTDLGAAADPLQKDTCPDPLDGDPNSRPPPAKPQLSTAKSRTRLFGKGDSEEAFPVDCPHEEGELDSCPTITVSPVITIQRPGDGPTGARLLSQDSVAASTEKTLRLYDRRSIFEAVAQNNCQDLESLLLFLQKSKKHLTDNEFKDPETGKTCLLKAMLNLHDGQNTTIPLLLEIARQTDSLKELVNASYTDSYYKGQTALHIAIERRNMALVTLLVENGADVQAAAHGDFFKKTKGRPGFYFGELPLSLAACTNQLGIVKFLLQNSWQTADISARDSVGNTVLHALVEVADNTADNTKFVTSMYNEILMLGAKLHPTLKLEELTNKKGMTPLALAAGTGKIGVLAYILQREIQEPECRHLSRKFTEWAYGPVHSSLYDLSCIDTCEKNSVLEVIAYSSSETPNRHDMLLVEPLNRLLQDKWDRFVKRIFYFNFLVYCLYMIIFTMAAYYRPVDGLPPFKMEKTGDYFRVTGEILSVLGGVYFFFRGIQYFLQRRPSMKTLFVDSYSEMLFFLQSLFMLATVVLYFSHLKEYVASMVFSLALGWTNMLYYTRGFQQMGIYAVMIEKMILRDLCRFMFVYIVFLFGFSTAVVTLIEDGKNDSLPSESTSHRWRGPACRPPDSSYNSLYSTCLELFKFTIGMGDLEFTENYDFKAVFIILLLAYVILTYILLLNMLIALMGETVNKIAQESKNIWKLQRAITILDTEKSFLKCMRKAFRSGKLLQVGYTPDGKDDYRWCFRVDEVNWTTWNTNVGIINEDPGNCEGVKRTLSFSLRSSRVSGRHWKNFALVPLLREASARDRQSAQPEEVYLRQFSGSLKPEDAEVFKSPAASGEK
# Procedure, shortened: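 TRPV1-expressing cells loaded with Fluo-8 calcium dye; compounds added and calcium influx read kinetically for 3 min (agonist phase), then capsaicin at EC20 added and read 2 min more for enhancement. Fluorescence ex 480/em 520 nm.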
# [17] = target: Galactokinase (Homo sapiens) (UniProt P51570); test: qHTS Validation Assay for Inhibitors of Human Galactokinase (GALK) (AID 493189)
# Galactokinase (Homo sapiens), sequence (P51570 whole entry, looked up): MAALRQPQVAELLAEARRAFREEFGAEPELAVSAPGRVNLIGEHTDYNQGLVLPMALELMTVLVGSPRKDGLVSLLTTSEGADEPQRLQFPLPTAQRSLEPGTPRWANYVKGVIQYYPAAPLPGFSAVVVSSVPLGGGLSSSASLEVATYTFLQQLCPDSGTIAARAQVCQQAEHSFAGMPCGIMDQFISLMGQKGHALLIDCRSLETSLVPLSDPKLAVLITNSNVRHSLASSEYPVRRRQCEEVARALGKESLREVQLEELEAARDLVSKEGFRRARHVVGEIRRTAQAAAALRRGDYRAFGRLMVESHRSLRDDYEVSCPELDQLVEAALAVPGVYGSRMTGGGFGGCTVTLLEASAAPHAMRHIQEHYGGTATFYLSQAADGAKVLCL
# Procedure, shortened: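 Compounds were pin-transferred into ATP buffer, then GALK-galactose mix was added (final 5 nM enzyme, 100 uM galactose, 35 uM ATP). After 1 h at room temperature, remaining ATP was measured luminescently.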
# [18] = Validation screen for small molecules that induce DNA re-replication in SW480 colon adenocarcinoma cells (AID 504364)
# Procedure, shortened: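 SW480 cells seeded at 250 per well were exposed to compound or DMSO for 48 hr at 37 C, 5% CO2, then stained with Hoechst for 40 min. DNA content per nucleus was imaged (405 nm ex, 500-530 nm em).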
# [19] = target: Voltage-gated inwardly rectifying potassium channel KCNH2 (Homo sapiens) (UniProt Q12809); test: qHTS Assay for Small Molecule Inhibitors of the Human hERG Channel Activity (AID 588834);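 further: top concentration of the series differs between compounds; lower thallium flux fluorescence means stronger hERG block; nearly all actives have a fitted effect of over 50% in size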
# Voltage-gated inwardly rectifying potassium channel KCNH2 (Homo sapiens), sequence (Q12809 whole entry, looked up): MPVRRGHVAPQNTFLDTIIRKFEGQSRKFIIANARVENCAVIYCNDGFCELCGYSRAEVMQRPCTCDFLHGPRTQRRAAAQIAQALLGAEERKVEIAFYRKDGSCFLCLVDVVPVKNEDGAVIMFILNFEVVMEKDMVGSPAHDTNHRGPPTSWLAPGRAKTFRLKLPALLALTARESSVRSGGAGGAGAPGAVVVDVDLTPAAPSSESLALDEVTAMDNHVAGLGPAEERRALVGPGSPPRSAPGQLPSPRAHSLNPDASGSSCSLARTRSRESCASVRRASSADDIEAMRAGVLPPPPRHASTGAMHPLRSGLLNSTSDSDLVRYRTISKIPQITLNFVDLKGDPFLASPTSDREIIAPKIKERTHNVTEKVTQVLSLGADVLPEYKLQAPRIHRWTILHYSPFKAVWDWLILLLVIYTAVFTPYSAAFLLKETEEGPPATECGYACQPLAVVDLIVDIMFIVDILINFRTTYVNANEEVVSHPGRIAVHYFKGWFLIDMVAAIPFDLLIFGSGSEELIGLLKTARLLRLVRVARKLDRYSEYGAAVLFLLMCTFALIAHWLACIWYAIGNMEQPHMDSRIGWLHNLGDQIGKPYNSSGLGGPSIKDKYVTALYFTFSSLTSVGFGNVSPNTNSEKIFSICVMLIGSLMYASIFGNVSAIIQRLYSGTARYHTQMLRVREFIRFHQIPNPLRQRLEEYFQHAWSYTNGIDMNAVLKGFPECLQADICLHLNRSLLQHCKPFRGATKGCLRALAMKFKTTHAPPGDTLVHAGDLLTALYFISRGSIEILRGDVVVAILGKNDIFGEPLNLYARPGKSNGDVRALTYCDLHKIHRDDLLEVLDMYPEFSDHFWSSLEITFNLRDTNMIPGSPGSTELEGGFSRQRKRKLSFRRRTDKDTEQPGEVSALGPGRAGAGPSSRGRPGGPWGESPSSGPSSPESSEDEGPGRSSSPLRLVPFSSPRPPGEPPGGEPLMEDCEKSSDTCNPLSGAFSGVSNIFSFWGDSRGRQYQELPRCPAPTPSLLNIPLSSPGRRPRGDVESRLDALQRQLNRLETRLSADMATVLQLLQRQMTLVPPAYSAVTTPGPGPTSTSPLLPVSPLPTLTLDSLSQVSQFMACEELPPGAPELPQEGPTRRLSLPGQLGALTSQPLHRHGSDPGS
# Procedure, shortened: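 Measured: FluxOR fluorescence after thallium stimulation in U2OS cells transduced with hERG by baculovirus. Compounds pre-incubated around 10 min; medium Opti-MEM with 2% FCS. AC50 from Hill equation.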
# [20] = tested on: Zika virus NS2B-NS3 protease; test: Primary screen GU AMC qHTS for Zika virus inhibitors (AID 1347154); further: nearly all actives have a fitted effect of over 70% in size
# Procedure, shortened: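 Unlinked Zika NS2B hydrophilic domain/NS3 protease domain noncovalent complex (25 nM final) in 10 mM Tris-HCl pH 8.0, 0.01% Tween 20, with AMC peptide substrate. Fluorescence (ex 340, em 450 nm) change over 15 min, room temperature; percent inhibition fitted to 4-parameter Hill equation.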
compound,measurement,setting,value
C/C=C1\C(=O)CC2C3CCC4=CC(=O)CC[C@]4(C)C3CC[C@]12C (some centres not stated),outcome,[1],inactive
same,"activity change, negative = inhibition",[2]; at 57.5 µM (top of the series),1.38% (inactive)
same,max response,[2]; measured here: cell count channel max response,72.1%
same,max response,[2]; measured here: lipid channel max response,74.6%
same,Potency,[3],inactive
same,Potency,[4],inactive
same,Potency,[5],inactive
same,Potency,[6],11.2 µM (active)
same,Potency,[7],14.1 µM (active)
same,Potency,[8],10 µM (active)
same,Potency,[9],7.08 µM (active)
same,Potency,[10],11.2 µM (active)
same,Potency,[11],inactive
same,Potency,[12],inactive
same,Potency,[13],inactive
same,Potency,[14],inactive
same,Potency,[15],inactive
same,outcome,[16],inactive
same,outcome,[17],inactive
same,outcome,[18],inactive
same,Potency,[19],inactive
same,Potency,[20],inactive
